# Screens from PubChem BioAssay.
# Kir21 block: Kir2.1 (mouse) channel inhibition. P35561. HEK293-Kir2.1, FluxOR thallium flux fluorescence; hits give low values. B-score at 10 µM. 310,000 tested, 0.85% active. AID 1672;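 active = fluorescence ratio B-score at or below minus 3 SD of library scores, with starting-brightness B-score within 2 SD, cut at about -4.2 in these data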;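 note: channel flux triggered by added potassium and thallium sulfate stimulus; B-score of peak minus minimum fluorescence over baseline after thallium stimulus; more negative B-score means stronger Kir2.1 block with less thallium influx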
# ANO1 block: mouse TMEM16A channel inhibition, primary screen; HEK293 TMEM16A/YFP iodide influx fluorescence, ionomycin; normalized B-score (activity score, 25-100; higher = stronger inhibition) at 10 µM; 310,000 tested, 1.2% active; AID 588511;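 active = ratio plate-corrected score three or more library SD toward inhibition, starting fluorescence score within five deviations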;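 note: score derived from kinetic fluorescence span divided by baseline fluorescence per well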
# KCNK3 inh: human KCNK3 channel inhibition, primary screen; O14649; CHO-KCNK3 thallium flux, FluxOR fluorescence; hits give low values; 340,000 tested, 0.84% active; AID 602410; B-score at 10 µM;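 active = B-score under library mean minus 4 SD, starting fluorescence ratio at most library mean plus 5 SD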;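 note: more negative B-score means stronger inhibition of thallium flux through KCNK3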
# KCNK9 block: blocks the human KCNK9 two-pore domain potassium channel; HEK293 KCNK9, FluxOR thallium flux fluorescence; hits give low values; B-score at 10 µM; 310,000 tested, 1.2% active; AID 488922;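 active = ratio B-score over 3 SD below the library mean, with starting fluorescence within 5 SD of its mean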;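 note: negative B-score means less thallium flux so channel inhibition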
# Target sequence (Q9NPC2 whole entry, looked up, the tested form may be a part): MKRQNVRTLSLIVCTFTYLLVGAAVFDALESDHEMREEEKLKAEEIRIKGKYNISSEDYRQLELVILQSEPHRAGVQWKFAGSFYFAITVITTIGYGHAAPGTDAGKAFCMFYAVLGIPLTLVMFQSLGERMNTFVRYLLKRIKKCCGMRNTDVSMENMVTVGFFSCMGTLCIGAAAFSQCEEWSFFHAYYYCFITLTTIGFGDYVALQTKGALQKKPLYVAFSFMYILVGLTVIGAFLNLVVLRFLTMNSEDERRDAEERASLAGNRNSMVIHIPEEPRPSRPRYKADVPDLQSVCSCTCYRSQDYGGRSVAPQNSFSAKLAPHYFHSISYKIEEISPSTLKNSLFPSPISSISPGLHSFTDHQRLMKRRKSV
# ANO1 activ: activators or potentiators of mouse TMEM16A chloride channel; HEK293 TMEM16A/YFP-H148Q/I152L, iodide quench fluorescence; hits give low values; B-score at 10 µM; 340,000 tested, 0.3% active;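 active = fluorescence-ratio B-score plate-corrected deviation score at least 3 library SD below zero, with starting fluorescence score within 5 deviations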;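 note: channel opened by trigger with iodide after compound preincubation; score built on the fluorescence ratio of max minus min over baseline; more negative score means more quench and so TMEM16A activation or potentiation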
# Active calls of the source: *; i = inactive; . = no result shown. The list is not random: actives were taken first. Their share in the collection is about 3.5%.
SMILES,Kir21 block,ANO1 block,KCNK3 inh,KCNK9 block,ANO1 activ
Cc1cc(C)c(C#N)c(SCc2cn3ccccc3n2)n1,-2.6,i,i,i,i
COc1ccc(OC)c(CN2CCN(Cc3cc(OC)c(OC)c(OC)c3)CC2)c1,-1.5,i,i,i,i
CCCn1c2c(c(O)c(C(=O)Nc3nc(C)cs3)c1=O)CCCC2,-4.3,.,.,i,.
O=c1cc(CSc2nc(NCc3ccccc3)c3ccccc3n2)nc2ccc(Cl)cn12,-0.42,i,i,i,i
CCc1ccc(CNCc2ccc(F)cc2)cc1,-6.9*,i,i,i,i
Cc1ncc(CN2CCCC(C(=O)Nc3ccc(-c4cccc(F)c4)cc3)C2)n1C (configuration not stated),-4.3*,i,i,i,i
CCS(=O)(=O)n1nc(-c2ccc(Cl)cc2)nc1SCc1ccccc1,-0.76,25*,.,i,.
CC(NC(=O)Nc1nnc(C(F)(F)F)s1)N1C(=O)C2C3C=CC(C3)C2C1=O (configuration not stated),0.64,i,i,i,i
CCOc1ccc(C(=O)Nc2cc(C)on2)cc1,-0.07,i,i,i,i
O=C1CSC(c2ccccc2[N+](=O)[O-])N1c1ccc(O)cc1 (configuration not stated),-0.3,i,i,i,i
COc1ccc(C2(C(=O)NCCc3ccccc3)CCCC2)cc1,-3.1,i,i,i,i
COc1cc(OC)c(OC)cc1CNCc1ccco1,-0.1,i,i,i,i
COc1ccccc1CNCC(O)(c1ccc(F)cc1)c1ccc(F)cc1,-5.9*,i,i,i,i
Nc1ccc2nc(CN3CCOCC3)[nH]c2c1,0.66,i,i,i,-19*
COc1cc(CNCc2ccccn2)ccc1OCc1cccc(Cl)c1,-7.6*,i,i,i,i
O=[N+]([O-])c1ccc2c(c1)C=C1CCCCC1(N1CCCCC1)O2 (configuration not stated),0.97,i,i,-7.4*,i
N#C/C(=N\Nc1ccccc1)C(N)=S,-0.65,i,i,i,-16*
CC(=O)N1CCc2ccc(S(=O)(=O)N3CCc4ccccc43)cc21,0.63,i,i,i,i
Cc1ccc(-c2cc(C(F)(F)F)n3nc(C(=O)NCCCn4ccnc4)cc3n2)cc1C,0.97,i,i,i,i
Cc1nn(-c2ccccc2)c(C)c1/C=N/NC(=O)c1cc(C(C)(C)C)[nH]n1,0.59,i,i,i,i
Cc1cc(SCC(=O)Nc2cccc(S(=O)(=O)NC3=NCCCCC3)c2)nc2ccccc12,0.19,i,i,i,-5.4*
O=C(Oc1ccc2ccc(=O)oc2c1)c1ccccc1,0.67,i,i,i,i
Cc1c(NC(=O)C(C)OC(=O)COc2cccc3c2OC(C)(C)C3)c(=O)n(-c2ccccc2)n1C (configuration not stated),0.01,i,i,i,i
Oc1[nH]c2ccccc2c1N=Nc1ccc(F)cc1,-1,i,i,i,i
COc1ccc(N2CCN(c3ncnc4scc(-c5ccc(C)cc5)c34)CC2)cc1,1.6,i,i,-7.9*,i
SMILES,Kir21 block,ANO1 block,KCNK3 inh,KCNK9 block,ANO1 activ
COC(=O)c1cc(Br)c(=O)n(Cc2ccc3c(c2)OCO3)c1,0.79,i,i,i,i
CCCCN(C(=O)c1ccc2c(c1)OCO2)c1ccccc1,-5.4*,i,i,i,i
CCN1C(=O)CSc2ccc(C(=O)NCc3ccc(OC)cc3)cc21,-8.9*,i,i,i,i
O=C(COc1ccc2ccccc2c1)Nc1cccc(C(=O)Nc2ccccc2C(=O)O)c1,2.4,i,i,i,i
Cc1cc(-c2ccccc2)n2nc(N)nc2n1,-0.05,i,i,i,i
COc1ccc(CCC(=O)OCC(=O)Nc2sccc2C(N)=O)cc1,.,.,i,.,-5.3*
Cc1ccc(S(=O)(=O)/N=C(/c2ccc(F)cc2)N2CCCCC2)cc1,-0.28,i,i,i,i
CCn1c(=O)n(CC)c2cc(S(=O)(=O)N3CCc4ccccc43)ccc21,-4.3*,i,i,i,i
CC(NCC(O)COC1CCC(C(C)(C)C)CC1)c1ccccc1 (configuration not stated),-8.6*,i,i,i,i
CCOC(=O)c1c(-n2c(C)cc(C=O)c2C)sc2c1CCCC2,-4.6*,i,i,i,i
Cc1ccc(S(=O)(=O)N(C)C)cc1-n1c(SCC(=O)Nc2ccccc2)nc2ccccc2c1=O,-0.84,i,i,-7.9*,i
Cc1ccc(NC(=S)NNc2ncc(C(F)(F)F)cc2Cl)cc1,1.2,i,i,i,i
CC1=C(C(=O)OCc2ccccc2)C(c2ccccc2)NC(=O)N1CCCCCC(=O)O (configuration not stated),0.01,i,i,i,i
NCC(c1ccccc1)(c1ccccc1)c1ccccc1,-4.8*,i,i,i,i
O=C(Cn1cc([N+](=O)[O-])nc1[N+](=O)[O-])N1CCN(c2ccccc2)CC1,0.78,i,i,i,i
COc1cccc(CNCC(O)COc2ccc(C(=O)c3ccccc3)cc2)c1 (configuration not stated),-5.4*,i,i,i,i
Cc1cccc(C(=O)N=c2c(C#N)cc3c(=O)n4cccc(C)c4nc3n2Cc2ccco2)c1,-1.1,i,i,i,i
CN(CC(=O)Nc1ccccc1N1CCOCC1)S(=O)(=O)c1ccc(F)cc1,-0.01,25*,i,i,i
CCc1ccc([C@@H]2CC=C(C(=O)O)[C@H](c3ccc(C)cc3)N2S(=O)(=O)c2ccc(C)cc2)cc1,.,.,i,.,.
CCN(CC)C(=O)COc1coc(CN2CCN(c3ccccc3F)CC2)cc1=O,0.03,i,i,i,i
COc1ccc(NC(=O)N2CCN(c3cccc(C(F)(F)F)c3)CC2)cc1OC,-1.4,i,i,i,i
CCOC(=O)c1c(NC(=O)CSc2nnnn2C)sc(CC)c1C,-0.2,i,i,-6.8*,i
CC1CCC(NC(=O)c2cc3ccccc3cc2O)CC1 (configuration not stated),.,.,-11*,.,i
Cc1ccc2c(COC(=O)c3ccccc3OC(F)F)cc(=O)oc2c1,0.56,i,i,i,i
